A selection: hits, their analogues and other compounds. The true share with any hit is near 2.4%.
Pol kappa inh-1: blocks human DNA polymerase kappa activity. Q9UBT6. purified Pol kappa, fluorescent DNA synthesis assay, 10 min. Potency, µM (titrated, usually from 107 µM), inactives show at the highest dose activity, negative = inhibition, usual class: inhibitors. 400,000 tested, 0.53% active. AID 588579; note: potency is the fitted concentration of half-maximal effect; % is set by controls: 0 for no effect and ±100 for the full control effect
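Enzyme at 10 nM met test compounds for 15 min at room temperature. Substrate addition (50 nM final) began the reaction, which was monitored by fluorescence at 0 and 10 min.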
POLB inh: blocks human DNA polymerase beta activity; Pol beta primer extension/strand displacement, fluorescence kinetic; Potency, µM (series often up to 114 µM), inactives show at the top dose activity change, negative = inhibition, usual class: inhibitors; 340,000 tested, 1.3% active; note: potency is the fitted concentration of half-maximal effect; % is set by controls: 0 for no effect and ±100 for the full control effect
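Kinetic readout of DNA synthesis with strand displacement by Pol beta. Compound and 10 nM enzyme sit 15 min at room temperature; 50 nM substrate starts the reaction, read immediately and at 10 min.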
Pol iota inh: DNA polymerase iota (human) inhibition. 390,000 tested, 1% active. Q9UNA4. Pol iota fluorescent replication assay, 10 min. Potency, µM (highest dose often 115 µM), for inactives: at the top dose activity, negative = inhibition, actives largely listed as inhibitors; note: potency is the fitted concentration of half-maximal effect
Target sequence (Q9UNA4 whole entry, looked up): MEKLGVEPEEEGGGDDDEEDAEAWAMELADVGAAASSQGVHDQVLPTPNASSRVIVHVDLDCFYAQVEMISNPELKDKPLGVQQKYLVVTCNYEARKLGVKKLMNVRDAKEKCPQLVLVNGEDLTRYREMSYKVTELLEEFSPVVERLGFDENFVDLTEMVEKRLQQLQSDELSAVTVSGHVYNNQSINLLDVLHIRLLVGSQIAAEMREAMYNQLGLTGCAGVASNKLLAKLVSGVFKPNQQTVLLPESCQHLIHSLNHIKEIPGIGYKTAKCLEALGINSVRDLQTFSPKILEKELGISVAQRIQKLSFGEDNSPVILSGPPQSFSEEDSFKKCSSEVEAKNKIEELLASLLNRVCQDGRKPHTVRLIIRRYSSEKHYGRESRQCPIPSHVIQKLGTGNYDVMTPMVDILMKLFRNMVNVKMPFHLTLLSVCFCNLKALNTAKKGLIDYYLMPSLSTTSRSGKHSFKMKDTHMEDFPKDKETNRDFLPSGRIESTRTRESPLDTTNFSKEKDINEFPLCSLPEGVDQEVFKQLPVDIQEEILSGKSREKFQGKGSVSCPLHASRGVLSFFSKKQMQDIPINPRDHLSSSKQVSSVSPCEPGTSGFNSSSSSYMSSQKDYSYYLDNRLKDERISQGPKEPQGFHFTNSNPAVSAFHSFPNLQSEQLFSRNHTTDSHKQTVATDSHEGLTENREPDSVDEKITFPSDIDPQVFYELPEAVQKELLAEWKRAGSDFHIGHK
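Fluorescent replication assay read twice, at 0 min and 10 min after adding 50 nM (final) substrate. Enzyme (10 nM) and compounds were first incubated 15 min at room temperature; enzyme-free buffer wells were negative controls.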
Pol eta inh-1: DNA polymerase eta (human) inhibition. recombinant Pol eta, fluorescent DNA replication assay. Potency, µM (highest dose often 114 µM), inactives show at the top dose activity change, negative = inhibition, actives largely listed as inhibitors. Q9Y253. 390,000 tested, 1.2% active; note: potency is the fitted concentration of half-maximal effect; % is set by controls: 0 for no effect and ±100 for the full control effect
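Fluorescent replication assay: 50 nM final substrate added after a 15 min room-temperature compound preincubation with 10 nM enzyme. Signal taken at 0 min and again at 10 min.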
APE1 inh: blocks human APE1 abasic DNA cleavage; P27695; recombinant APE1, TAMRA/BHQ-2 abasic DNA cleavage fluorescence; Potency, µM (series often up to 65.8 µM), for the others: at the highest dose activity change, negative = inhibition, most hits filed as inhibitors; 350,000 tested, 0.35% active;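 note: potency is the fitted concentration of half-maximal effect; plate controls were vehicle for no effect and reference inhibitor for full effect; nearly all actives have a fitted effect of over 55% in size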
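Measures dequenching upon AP-site incision of a 5'-TAMRA/3'-BHQ-2 THF-containing duplex, 50 nM; human APE1 0.75 nM after 15 min room-temperature exposure to compound; kinetic three-point read at one-minute spacing.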
GLS inh: inhibitors of human glutaminase (GLS) | O94925 | GLS enzymatic activity, qHTS titration | Potency, µM (series often up to 45.5 µM), inactives show top-dose activity change, negative = inhibition, most hits filed as inhibitors | 410,000 tested, 0.21% active; note: potency is the fitted concentration of half-maximal effect; % is set by controls: 0 for no effect and ±100 for the full control effect
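Glutamate formation by hKGA was monitored fluorometrically using coupled glutamate oxidase, HRP and Amplex Red. Substrate was added as 1 mM L-glutamine solution; incubation was 30 min at RT after an initial read.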
GALK inh confirm: confirmation of human galactokinase (GALK) inhibitors. shares compounds with Pol eta inh-1. purified GALK, Kinase-Glo ATP depletion luminescence. Potency, µM (doses to about 115 µM), without a hit: top-dose activity, negative = inhibition, usual class: inhibitors. 150 tested, 70% active. AID 2015
GALK redox cs: redox cycling activity in phenol red-HRP assay; AID 2035; Phenol red-HRP H2O2 redox cycling, absorbance 600 nm; 150 tested, 40% active; Potency, µM (highest dose often 115 µM), for the others: at the highest dose activity change, negative = H2O2 signal, hits mostly inhibitors; shares compounds with Pol eta inh-1
HEK293 viability: HEK-293 cytotoxicity, GALK inhibitor secondary | HEK-293 viability, ATP luminescence (CellTiter-Glo), 24/48 h | shares compounds with Pol eta inh-1 | 170 tested, 10% active | Potency, µM (highest dose often 46.1 µM), inactives show at the top dose activity change, negative = cytotoxicity, actives largely listed as inhibitors; note: potency is the fitted concentration of half-maximal effect; % is set by controls: 0 for no effect and ±100 for the full control effect
Pol kappa inh-2: Pol kappa (human) inhibition, cherry-pick confirmation | 920 tested, 76% active | AID 720501 | purified Pol-kappa, fluorescent strand-displacement substrate | shares compounds with Pol eta inh-1 | Potency, µM, actives largely listed as inhibitors; note: potency is the fitted concentration of half-maximal effect
Pol eta inh-2: confirmation of human DNA polymerase eta inhibitors. Pol eta primer extension, TAMRA/BHQ fluorescence, 10 min. Potency, µM, actives largely listed as inhibitors. AID 720502. shares compounds with Pol eta inh-1. 2,600 tested, 64% active; note: potency is the fitted concentration of half-maximal effect
* = called active by the depositor; ? = inconclusive; . = no result given; [ ] = another dose, or the depositor's remark. Calls come from the whole dose curve; as a rule, active = well fitted curve in the direction sought with a large enough effect; inconclusive = small, poorly fitted or top-dose-only effect, or another doubt; inactive = no such curve, though single readings can be large; an effect the other way counts as inactive or inconclusive.

SMILES | Pol kappa inh-1 | POLB inh | Pol iota inh | Pol eta inh-1 | APE1 inh | GLS inh | Pol kappa inh-2 | Pol eta inh-2 | others
Cc1ccccc1-c1nn[nH]n1 | -12.4% | 11.2% | 6.0% | 1.5% | -2.6% | -1.3% | . | .
COc1cccc(-n2c(SCC(=O)Nc3cccc(Cl)c3)nc3c(oc4ccccc43)c2=O)c1 | 1.4% | 10.0% | -2.8% | -18.6% | . | 6.4% | . | .
COc1ccc(NC(=O)Cn2cc(S(=O)(=O)Cc3ccc(F)cc3)c3ccccc32)cc1OC | -20.2% | -25.4% | ? | 50.1µM* | . | -16.0% | ? | .
COc1ccc(/C=C2\SC(=S)N(NS(=O)(=O)c3ccc(C)cc3)C2=O)c(OC)c1 | -8.8% | ? | 31.7% | ? | 25.7% | 3.2% | . | 21.3*
NS(=O)(=O)c1ccc(-c2ccc(/C=C3\C(=O)Nc4ccccc43)o2)cc1 | . | ? | . | . | 11.4% | . | . | .
O=C(COC(=O)C1CCCC1)Nc1ncc(Cl)cc1Cl | ? | . | ? | 15.8µM* | -13.7% | -6.1% | . | ?
S=c1[nH]nc(Cc2sc(-c3ccccc3)nc2-c2ccccc2)o1 | -13.4% | 0.6% | -2.3% | -0.6% | -0.6% | 31.9% | . | . | GALK inh confirm=33.5µM*;GALK redox cs=-10.0%;HEK293 viability=-5.5%
O=C(COC(=O)c1ccc([N+](=O)[O-])o1)Nc1ncc(Cl)cc1Cl | -24.1% | . | ? | 22.4µM* | -29.3% | -18.7% | . | ?
CCS(=O)(=O)C1=NN2C(=N)/C(=C\c3ccc(OCCOc4cccc(OC)c4)c(OC)c3)C(=O)N=C2S1 | -25.4% | 50.1µM* | ? | 35.5µM* | -48.5% | 15.9% | ? | ?
O=C(Nc1ccc(Br)cc1Cl)c1cnccn1 | -34.1% | 5.2% | ? | 39.8µM* | 0.9% | ? | . | 75.7*
CCN1C(=O)/C(=C\c2ccc(-c3ccc([N+](=O)[O-])cc3OC)o2)SC1=Nc1cccc(C(=O)O)c1 | -35.8% | ? | ? | 28.2µM* | ? | ? | . | 75.7*
Cc1ccc(CNC(=O)CSc2nc(=O)n3ccc(C)cc3n2)cc1 | . | . | . | 28.2µM* | . | 2.2% | . | ?
O=C1/C(=C/c2ccc(C(=O)O)cc2)CCC/C1=C\c1ccc(C(=O)O)cc1 | 0.0% | -9.3% | ? | 8.91µM* | 6.5% | 2.7% | . | 30.1*
COc1ccc(-c2cc(-c3ccccc3)c(C#N)c(S(C)=O)n2)cc1 (stereo unspecified) | -16.1% | -0.5% | 17.2% | -14.3% | 5.0% | 0.4% | . | .
CCOc1ccc(C(=O)c2cn(CC(=O)Nc3ccc(C)c(Cl)c3)c3ccc(OCC)cc3c2=O)cc1 | -2.9% | 13.8% | 20.7% | -3.9% | . | -1.7% | . | .
Cc1ccc2nc(C)c(C(=O)N/N=C/c3ccccc3[N+](=O)[O-])cc2c1 | -5.9% | 26.6% | 23.1% | -14.9% | 5.7% | -2.6% | . | .
CS(=O)(=O)C1=NSC2=NC(=O)/C(=C\c3ccc(OS(=O)(=O)c4ccccc4)cc3)C(=N)N21 | 2.7% | ? | -45.4% | 50.1µM* | -5.3% | 6.3% | . | . | GALK inh confirm=33.5µM*;GALK redox cs=-19.8%;HEK293 viability=2.0%
O=C(COc1ccccc1Cl)OCc1cc(=O)n2nc(-c3cccs3)sc2n1 | -6.8% | ? | -6.6% | -2.2% | . | -9.7% | . | .
COc1ccc(-c2noc(CCC(=O)N3CCN(c4cccc(Cl)c4)CC3)n2)cc1 | -12.7% | . | -7.3% | -10.2% | -6.8% | 0.7% | . | .
COc1ccc(N(Cc2cc3cc(C)ccc3[nH]c2=O)C(C)=O)cc1 | 5.7% | -18.7% | 29.2% | -15.4% | -4.2% | 4.6% | . | .
COc1cccc(-c2nc(CSCC(=O)NCCc3ccc(Cl)cc3)c(C)o2)c1 | -18.2% | -8.2% | -11.8% | -14.7% | . | 0.1% | . | .
CCOc1ccc(Cc2c(C)[nH]c3ccc(C(=O)O)cc3c2=S)cc1 | ? | ? | ? | 50.1µM* | 16.3% | 28.7% | . | ?
CCOc1ccc(CCNC(=O)c2nnn(CC(=O)Nc3ccccc3C)c2N)cc1OCC | 5.2% | -12.2% | 21.9% | -9.8% | 74.6% | -1.3% | . | .
CCOC(=O)/C=C/C(=O)N1CCc2ccccc21 | -4.7% | 30.1% | ? | 8.6% | -4.5% | 1.9% | . | .
Cc1ccc(CN2C(=O)N/C(=C/c3ccc4c(c3)n(C)c(=O)n4C)C2=O)cc1 | . | -18.1% | . | . | 20.5% | . | . | .
SMILES | Pol kappa inh-1 | POLB inh | Pol iota inh | Pol eta inh-1 | APE1 inh | GLS inh | Pol kappa inh-2 | Pol eta inh-2 | others
Cc1cc(OCC(=O)NC(Cc2c[nH]c3ccc(O)cc23)C(=O)O)c2c(C)c(C)c(=O)oc2c1 (stereo unspecified) | -13.2% | 27.1% | 20.0% | ? | 8.2% | -26.0% | . | .
COc1cc(NC(=S)N(C)CCC#N)c(OC)cc1Cl | -5.1% | 0.6% | 70.3% | -17.7% | 1.2% | -0.3% | . | .
Cc1ccc(N2CC(C(=O)Nc3cccc(C(=O)NC4CC4)c3)CC2=O)cc1 (stereo unspecified) | 0.0% | . | ? | 35.5µM* | 33.7% | -24.4% | ? | .
O=C(NCC(c1ccco1)N1CCCCC1)c1ccc(S(=O)(=O)Nc2ccccc2Cl)cc1 (stereo unspecified) | -8.5% | . | -6.6% | -0.3% | 21.1% | 17.0% | . | .
O=C(CSc1nnc(-c2ccco2)o1)N1CCN(c2ccccc2)CC1 | 3.3% | ? | 66.9% | -6.4% | -2.0% | -5.0% | . | .
O=C(COc1ccccc1/C=C\c1[nH]c(=O)[nH]c(=O)c1[N+](=O)[O-])Nc1ccccc1 | -18.4% | 8.9% | 20µM* | 22.4µM* | 25.0% | ? | . | 75.7* | GALK inh confirm=37.5µM*;GALK redox cs=-10.8%;HEK293 viability=-4.8%

From PubChem
